Measured values from the supplement of paper PMC10849652.
Targets with a hit are over-represented here; the source holds about 7,900 in all. About 0.6% of all pairs of compound and target were hits. A number with no mark means an inactive call.

Compound: Cc1sc2c(c1C)C(c1ccc(Cl)cc1)=N[C@@H](CC(=O)OC(C)(C)C)c1nnc(C)n1-2
Experiment: log2 fold change, soluble protein after heating vs DMSO (PISA); higher = thermal stabilisation; K562 cells, 10 uM, 30 min; active = over 0.2 and 3.5 SD of the protein, either way, in both replicates (recomputed)
Procedure, shortened: (§1)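 K562 cells at 2×10^6 cells/mL were exposed to 10 μM compound for 30 min, then aliquots were heated for 3 min across 48°C-58°C, pooled, and extracted in PBS containing 0.5% NP-40 at 4°C. The supernatant after 21,000xg for 90 min was taken as soluble protein and measured by TMTpro 16plex LC-MS/MS with channel sums equalised. Thermal stability is reported relative to control samples, with values from duplicates. Fold changes are given on a log2 scale.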

Chain of UniProt Q86TA1 (Q86TA1 whole entry, looked up): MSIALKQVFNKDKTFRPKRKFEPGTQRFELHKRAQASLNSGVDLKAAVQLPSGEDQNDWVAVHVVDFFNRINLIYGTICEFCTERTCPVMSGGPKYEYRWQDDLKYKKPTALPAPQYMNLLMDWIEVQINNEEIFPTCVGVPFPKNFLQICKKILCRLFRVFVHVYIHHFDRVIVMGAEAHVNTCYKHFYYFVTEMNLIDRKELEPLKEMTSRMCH
Chain of UniProt P56556 (P56556 whole entry, looked up): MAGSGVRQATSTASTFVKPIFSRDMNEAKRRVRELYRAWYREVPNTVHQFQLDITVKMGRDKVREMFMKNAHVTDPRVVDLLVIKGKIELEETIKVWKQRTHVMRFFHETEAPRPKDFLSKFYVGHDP
Chain of UniProt Q8N573 (Q8N573 whole entry, looked up): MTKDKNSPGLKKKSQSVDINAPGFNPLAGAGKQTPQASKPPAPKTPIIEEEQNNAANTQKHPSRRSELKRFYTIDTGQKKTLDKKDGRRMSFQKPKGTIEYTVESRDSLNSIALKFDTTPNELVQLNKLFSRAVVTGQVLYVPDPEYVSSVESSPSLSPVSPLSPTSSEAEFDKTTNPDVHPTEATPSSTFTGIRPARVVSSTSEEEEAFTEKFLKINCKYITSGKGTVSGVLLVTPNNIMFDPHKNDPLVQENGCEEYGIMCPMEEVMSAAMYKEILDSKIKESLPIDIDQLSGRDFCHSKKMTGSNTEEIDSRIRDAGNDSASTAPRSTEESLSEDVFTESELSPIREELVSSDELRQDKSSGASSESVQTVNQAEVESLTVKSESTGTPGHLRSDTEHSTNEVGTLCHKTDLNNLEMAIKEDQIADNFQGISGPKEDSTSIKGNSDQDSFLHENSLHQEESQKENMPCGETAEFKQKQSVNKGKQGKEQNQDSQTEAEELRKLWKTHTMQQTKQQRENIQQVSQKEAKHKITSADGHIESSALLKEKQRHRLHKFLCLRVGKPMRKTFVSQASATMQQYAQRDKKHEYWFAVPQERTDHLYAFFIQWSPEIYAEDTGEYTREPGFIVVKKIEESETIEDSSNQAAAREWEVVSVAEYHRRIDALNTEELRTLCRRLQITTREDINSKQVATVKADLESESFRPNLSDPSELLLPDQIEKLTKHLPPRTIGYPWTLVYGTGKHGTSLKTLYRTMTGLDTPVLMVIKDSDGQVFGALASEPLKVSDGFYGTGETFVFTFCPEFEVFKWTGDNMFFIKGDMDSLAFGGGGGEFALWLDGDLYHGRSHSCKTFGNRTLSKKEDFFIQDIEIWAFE
Chain of UniProt O60361 (O60361 whole entry, looked up): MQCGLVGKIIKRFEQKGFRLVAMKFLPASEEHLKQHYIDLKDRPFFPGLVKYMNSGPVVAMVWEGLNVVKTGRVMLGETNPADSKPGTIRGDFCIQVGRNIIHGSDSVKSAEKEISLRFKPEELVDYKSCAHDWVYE
Chain of UniProt Q86WQ0 (Q86WQ0 whole entry, looked up): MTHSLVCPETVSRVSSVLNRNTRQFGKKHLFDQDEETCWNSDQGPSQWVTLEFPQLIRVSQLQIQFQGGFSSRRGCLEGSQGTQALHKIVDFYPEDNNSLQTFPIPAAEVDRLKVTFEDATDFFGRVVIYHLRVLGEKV
Chain of UniProt Q7L1V2 (Q7L1V2 whole entry, looked up): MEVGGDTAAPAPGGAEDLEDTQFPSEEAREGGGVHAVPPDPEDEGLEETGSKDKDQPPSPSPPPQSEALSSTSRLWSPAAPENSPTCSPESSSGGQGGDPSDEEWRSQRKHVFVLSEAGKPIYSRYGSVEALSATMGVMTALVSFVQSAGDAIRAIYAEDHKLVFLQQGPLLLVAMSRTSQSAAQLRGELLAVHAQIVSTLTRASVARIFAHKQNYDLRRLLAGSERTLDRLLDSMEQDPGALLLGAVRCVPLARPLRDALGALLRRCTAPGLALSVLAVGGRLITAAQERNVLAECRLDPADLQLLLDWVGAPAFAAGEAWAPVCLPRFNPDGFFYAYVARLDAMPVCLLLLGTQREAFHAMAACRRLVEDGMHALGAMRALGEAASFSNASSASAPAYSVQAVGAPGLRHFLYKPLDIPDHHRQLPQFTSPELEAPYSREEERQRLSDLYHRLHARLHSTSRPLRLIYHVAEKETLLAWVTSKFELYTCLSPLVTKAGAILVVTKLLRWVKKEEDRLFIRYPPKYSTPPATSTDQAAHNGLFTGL
Chain of UniProt Q9HAN9 (Q9HAN9 whole entry, looked up): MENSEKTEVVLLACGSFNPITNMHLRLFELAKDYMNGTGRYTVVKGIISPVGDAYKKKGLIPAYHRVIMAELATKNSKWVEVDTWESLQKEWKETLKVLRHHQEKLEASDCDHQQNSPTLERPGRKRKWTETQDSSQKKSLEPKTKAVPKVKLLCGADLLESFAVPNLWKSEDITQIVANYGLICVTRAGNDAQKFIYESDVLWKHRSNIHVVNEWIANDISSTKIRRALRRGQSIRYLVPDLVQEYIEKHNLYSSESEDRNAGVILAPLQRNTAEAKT
Chain of UniProt P20585 (P20585 whole entry, looked up): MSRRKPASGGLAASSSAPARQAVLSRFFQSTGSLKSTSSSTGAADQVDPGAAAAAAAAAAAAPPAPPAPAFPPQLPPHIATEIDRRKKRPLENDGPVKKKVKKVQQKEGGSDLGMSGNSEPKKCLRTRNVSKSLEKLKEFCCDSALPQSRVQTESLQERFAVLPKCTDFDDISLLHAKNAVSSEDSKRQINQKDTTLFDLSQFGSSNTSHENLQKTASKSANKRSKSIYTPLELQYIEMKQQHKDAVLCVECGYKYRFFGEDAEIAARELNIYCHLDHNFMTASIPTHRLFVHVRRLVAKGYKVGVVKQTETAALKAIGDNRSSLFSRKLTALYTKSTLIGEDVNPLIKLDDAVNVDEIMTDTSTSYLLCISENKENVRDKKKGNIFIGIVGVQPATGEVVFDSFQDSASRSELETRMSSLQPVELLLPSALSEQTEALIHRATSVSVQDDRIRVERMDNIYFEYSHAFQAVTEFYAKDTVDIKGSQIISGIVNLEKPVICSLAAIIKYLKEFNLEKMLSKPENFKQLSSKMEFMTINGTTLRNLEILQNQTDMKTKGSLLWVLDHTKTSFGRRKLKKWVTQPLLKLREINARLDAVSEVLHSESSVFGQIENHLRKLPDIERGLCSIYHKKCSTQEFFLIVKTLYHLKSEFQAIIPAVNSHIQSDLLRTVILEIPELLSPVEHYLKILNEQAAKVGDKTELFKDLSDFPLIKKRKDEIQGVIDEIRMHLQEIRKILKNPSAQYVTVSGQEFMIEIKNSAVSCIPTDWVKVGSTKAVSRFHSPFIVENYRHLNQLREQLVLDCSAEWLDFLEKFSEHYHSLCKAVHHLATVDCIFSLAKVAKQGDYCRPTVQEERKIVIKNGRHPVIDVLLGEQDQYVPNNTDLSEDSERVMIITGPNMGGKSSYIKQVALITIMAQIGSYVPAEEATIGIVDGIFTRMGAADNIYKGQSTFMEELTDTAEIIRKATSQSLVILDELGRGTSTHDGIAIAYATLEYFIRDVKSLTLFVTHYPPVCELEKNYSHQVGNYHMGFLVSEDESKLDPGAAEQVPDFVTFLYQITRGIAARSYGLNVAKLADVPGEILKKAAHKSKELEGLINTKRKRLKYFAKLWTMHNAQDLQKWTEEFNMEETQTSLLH
Chain of UniProt Q8NCF5 (Q8NCF5 whole entry, looked up): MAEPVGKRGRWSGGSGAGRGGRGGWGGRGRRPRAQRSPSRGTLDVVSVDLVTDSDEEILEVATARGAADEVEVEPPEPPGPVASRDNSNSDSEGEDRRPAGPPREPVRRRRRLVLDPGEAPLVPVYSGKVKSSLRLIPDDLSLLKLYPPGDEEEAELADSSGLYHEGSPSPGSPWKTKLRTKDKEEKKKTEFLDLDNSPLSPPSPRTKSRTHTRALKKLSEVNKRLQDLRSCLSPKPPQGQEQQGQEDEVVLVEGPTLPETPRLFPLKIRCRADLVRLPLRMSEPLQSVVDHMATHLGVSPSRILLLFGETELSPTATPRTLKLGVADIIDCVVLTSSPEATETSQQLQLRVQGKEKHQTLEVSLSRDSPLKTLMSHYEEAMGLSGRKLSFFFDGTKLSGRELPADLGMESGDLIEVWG
Chain of UniProt P17568 (P17568 whole entry, looked up): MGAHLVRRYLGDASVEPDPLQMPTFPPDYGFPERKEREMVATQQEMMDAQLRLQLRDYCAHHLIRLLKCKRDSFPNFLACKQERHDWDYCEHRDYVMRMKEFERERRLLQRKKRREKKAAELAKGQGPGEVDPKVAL
Chain of UniProt Q9H000 (Q9H000 whole entry, looked up): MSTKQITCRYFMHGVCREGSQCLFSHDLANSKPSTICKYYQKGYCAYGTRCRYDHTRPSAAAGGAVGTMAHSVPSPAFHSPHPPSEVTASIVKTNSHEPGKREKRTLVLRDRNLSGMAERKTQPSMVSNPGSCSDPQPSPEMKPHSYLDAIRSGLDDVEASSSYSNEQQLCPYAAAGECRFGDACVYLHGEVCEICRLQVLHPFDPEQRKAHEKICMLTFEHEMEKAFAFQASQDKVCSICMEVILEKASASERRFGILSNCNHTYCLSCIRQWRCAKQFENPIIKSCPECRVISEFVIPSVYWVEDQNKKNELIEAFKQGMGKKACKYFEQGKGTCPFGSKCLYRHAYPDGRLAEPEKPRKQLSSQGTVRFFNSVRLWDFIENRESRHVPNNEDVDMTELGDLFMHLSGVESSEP
Chain of UniProt Q9BUB5 (Q9BUB5 whole entry, looked up): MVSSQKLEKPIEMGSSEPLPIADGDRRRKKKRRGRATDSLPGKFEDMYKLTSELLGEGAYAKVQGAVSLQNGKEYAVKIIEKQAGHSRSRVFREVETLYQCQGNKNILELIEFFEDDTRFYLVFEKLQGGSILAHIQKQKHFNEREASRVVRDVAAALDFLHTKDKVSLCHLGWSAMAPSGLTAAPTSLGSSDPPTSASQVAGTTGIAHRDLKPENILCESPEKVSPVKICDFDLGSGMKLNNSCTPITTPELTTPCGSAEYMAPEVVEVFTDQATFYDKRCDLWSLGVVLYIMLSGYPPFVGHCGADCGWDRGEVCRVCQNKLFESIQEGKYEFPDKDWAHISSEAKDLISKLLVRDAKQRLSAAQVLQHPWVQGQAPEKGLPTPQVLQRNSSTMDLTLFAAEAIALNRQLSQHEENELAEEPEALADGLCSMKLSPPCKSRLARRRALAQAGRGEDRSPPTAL

Target | log2 fold change
MSTO1 (UniProt Q9BUK6) | -0.005
NCAPD2 (UniProt Q15021) | 0.016
MRPS26 (UniProt Q9BYN8) | -0.009
NAA11 (UniProt Q9BSU3) | -0.12
NME2P1 (UniProt O60361) | 0.082
NMD3 (UniProt Q96D46) | -0.02
MINK1 (UniProt Q8N4C8) | 0.037
MORC3 (UniProt Q14149) | 0.017
MKNK1 (UniProt Q9BUB5) | 0.03
MKRN2 (UniProt Q9H000) | 0.122
NFATC2 (UniProt Q13469) | 0.023
NFATC2IP (UniProt Q8NCF5) | -0.088
NOB1 (UniProt Q9ULX3) | 0.067
MON1B (UniProt Q7L1V2) | -0.008
NDUFA6 (UniProt P56556) | -0.067
MRPS27 isoform 2 (UniProt Q92552) | 0.035
NMT1 (UniProt P30419) | 0.076
NR2C2AP isoform 2 (UniProt Q86WQ0) | -0.067
NCOR1 (UniProt O75376) | 0.016
MOB3B (UniProt Q86TA1) | 0.041
PAK1 isoform 2 (UniProt Q13153) | -0.02
NAA38 isoform 2 (UniProt Q9BRA0) | -0.029
MITD1 (UniProt Q8WV92) | 0.045
NDUFB7 (UniProt P17568) | -0.015
NIPSNAP2 (UniProt O75323) | -0.019
MSH3 (UniProt P20585) | -0.028
OXSR1 (UniProt O95747) | -0.003
NMNAT1 (UniProt Q9HAN9) | 0.304
NOP58 (UniProt Q9Y2X3) | 0.068
OXR1 (UniProt Q8N573) | -0.041

Compound: c1ccc([C@@H]2C[C@H]2NC2CCNCC2)cc1
Experiment: as above
Procedure, shortened: as §1

Target | log2 fold change
MSTO1 (UniProt Q9BUK6) | -0.071
NCAPD2 (UniProt Q15021) | 0.007
MRPS26 (UniProt Q9BYN8) | 0.013
NAA11 (UniProt Q9BSU3) | -0.049
NME2P1 (UniProt O60361) | -0.004
NMD3 (UniProt Q96D46) | -0.11
MINK1 (UniProt Q8N4C8) | 0.005
MORC3 (UniProt Q14149) | 0.062
MKNK1 (UniProt Q9BUB5) | -0.009
MKRN2 (UniProt Q9H000) | -0.017
NFATC2 (UniProt Q13469) | 0.021
NFATC2IP (UniProt Q8NCF5) | 0.156
NOB1 (UniProt Q9ULX3) | -0.06
MON1B (UniProt Q7L1V2) | -0.064
NDUFA6 (UniProt P56556) | -0.039
MRPS27 isoform 2 (UniProt Q92552) | -0.059
NMT1 (UniProt P30419) | -0.018
NR2C2AP isoform 2 (UniProt Q86WQ0) | 0.032
NCOR1 (UniProt O75376) | -0.111
MOB3B (UniProt Q86TA1) | -0.088
PAK1 isoform 2 (UniProt Q13153) | -0.092
NAA38 isoform 2 (UniProt Q9BRA0) | -0.124
MITD1 (UniProt Q8WV92) | 0.06
NDUFB7 (UniProt P17568) | 0.03
NIPSNAP2 (UniProt O75323) | -0.051
MSH3 (UniProt P20585) | -0.087
OXSR1 (UniProt O95747) | -0.03
NMNAT1 (UniProt Q9HAN9) | 0.02
NOP58 (UniProt Q9Y2X3) | 0.031
OXR1 (UniProt Q8N573) | -0.069
